Assay results reported in the supplement of paper PMC13380429.
Unmarked numbers belong to inactive results.

Test system: Vero E6 infected with SARS-CoV-2
Assay: inhibition of SARS-CoV-2 cytopathic effect; higher = more antiviral protection, active = above 15
Conditions: 48 h

Row | Structure (SMILES) | inhibition of SARS-CoV-2 cytopathic effect (1 nM) | inhibition of SARS-CoV-2 cytopathic effect (8.33 nM) | inhibition of SARS-CoV-2 cytopathic effect (100 nM) | inhibition of SARS-CoV-2 cytopathic effect (833.33 nM) | inhibition of SARS-CoV-2 cytopathic effect (10000 nM)
1 | CSc1ccc(OCc2ncc([N+](=O)[O-])n2C)cc1 [fexinidazole] | -1.82% | -1.7% | -1.88% | -3.53% | -0.36%
2 | O=C(Nc1cc(Cl)cc(Cl)c1O)c1c(O)c(Cl)cc(Cl)c1Cl [oxyclozanide] | -1.81% | -0.46% | 0.71% | -1.33% | -1.62%
3 | CSCC[C@H](NC(=O)[C@H](CC(C)C)NC(=O)[C@@H](Cc1c[nH]c2ccccc12)NC(=O)[C@H](Cc1ccccc1)N(C)C(=O)[C@@H](Cc1c[nH]c2ccccc12)NC(=O)[C@@H](N)CCCNC(=N)N)C(N)=O [antagonist-g] | 2.09% | 0.43% | -0.05% | 1.24% | -1.09%
4 | O=C1c2c(O)ccc(O)c2C(=O)c2c(NCCNCCO)ccc(NCCNCCO)c21 [mitoxantrone] | 0.83% | 0.03% | -2.74% | -4.43% | -11.1%
5 | O=C1CC[C@@](c2ccccc2)(C2CCN(Cc3ccc(I)cc3)CC2)C(=O)N1 [iododexetimide] | 1.14% | -0.02% | -0.5% | -1.35% | -6.84%
6 | CC(C)[N+](C)(CCOC(=O)C1c2ccccc2Oc2ccccc21)C(C)C [propantheline] | 0.61% | 0.91% | -0.81% | -1.32% | -0.04%
7 | C[C@@H]1CN(c2c(F)c(N)c3c(=O)c(C(=O)O)cn(C4CC4)c3c2F)C[C@H](C)N1 [sparfloxacin] | 2.08% | 2.09% | 0.77% | -1.72% | -2.31%
8 | O=C(CCc1ccc(O)cc1)c1c(O)cc(O)cc1O [phloretin] | -0.18% | -0.18% | 6.09% | -0.49% | -1.02%
9 | Cc1c(O)c(=O)ccn1C [deferiprone] | 0.05% | 0.64% | 1.45% | 3.35% | 0.91%
10 | CNC(=O)c1ccccc1Nc1nc(Nc2ccc(N3CCOCC3)cc2OC)ncc1Cl | -0.14% | -2.52% | -2.14% | -3.76% | -10.9%
11 | CCOc1cc([C@@H](CS(C)(=O)=O)N2C(=O)c3cccc(NC(C)=O)c3C2=O)ccc1OC [apremilast] | 2.28% | -0.67% | 1.6% | -0.47% | -2.14%
12 | C[S+]([O-])CCCCN=C=S (stereo not given) [sulforaphane] | -7.22% | -6.04% | -3.89% | -3.35% | 35.2% (active)
13 | O=C[C@H](F)[C@@H](O)[C@@H](O)[C@H](O)CO [2-fluoro-2-deoxy-D-galactose] | 1.5% | 1.13% | 1.44% | 1.15% | 0.92%
14 | CCCN1CCC[C@@H]2Cc3n[nH]cc3C[C@H]21 [quinpirol-(-)] | -2.17% | 2.95% | 0.48% | -2.24% | -0.87%
15 | Cc1cc(S(=O)(=O)O)c2c(C)ccc(C(C)C)cc1-2 [sodium-gualenate] | -10.1% | -5.96% | -9.82% | -7.07% | -0.7%
16 | COC(=O)c1ccc2c(c1)nc(NC(=O)c1ccccc1)n2CCCc1ccccc1 | -0.52% | -1.27% | -1.28% | -5.07% | -1.86%
17 | N[C@@H](C(=O)O)c1nn[nH]n1 (racemic) [tetrazol-5-yl-glycine-(RS)] | -2.49% | -1.1% | 0.87% | 1.56% | -1.13%
18 | CC1(C)[C@H](C(=O)O)N2C(=O)C[C@H]2S1(=O)=O [sulbactam] | 2.32% | 2.68% | -2.37% | -0.56% | -3.63%
